Data reported in the OligoGym collection.
Note: reference of the scale not given here.

Each sequence was assayed against PALM2-AKAP2 (assay: pooled miR-30 sensor sort-seq; sequence = guide strand). Conditions: shRNA.
Sequence TTCTAATGCAGTATTGTTCTTT has a sensor-assay potency score (higher = more potent) of 0.398. TTGAATGGCATTCTGCACCAGG gave a sensor-assay potency score (higher = more potent) of -0.555. For TTGACAGATCTTGAGAACTGAT, the sensor-assay potency score (higher = more potent) was -0.51. TTTTAGATTTGTGTGTCTCATA gave a sensor-assay potency score (higher = more potent) of -0.987.

The sequences below were run against PAQR4 in the same assay as above. Conditions: shRNA.
TTGAACTGCAGGTGCGGCGGCG showed a sensor-assay potency score (higher = more potent) of -1.22. TTGGTGGCACATAAAGAGGTGA was tested, and the sensor-assay potency score (higher = more potent) was -0.895. TAGCAGGGCAGGGAGCCTGGAG showed a sensor-assay potency score (higher = more potent) of -1.85. TAGAAGAGGCTGCGCAGGCAGC showed a sensor-assay potency score (higher = more potent) of -1.34. GAACTTATTGAACTGCAGGTGC gave a sensor-assay potency score (higher = more potent) of -1.19. TTCGTTGTGCAGGTAGAAGAGG gave a sensor-assay potency score (higher = more potent) of -0.851. In the case of AAAGAGGTGATAGAGCACGGAG, the sensor-assay potency score (higher = more potent) is reported as -0.892. Work on TATTGAACTGCAGGTGCGGCGG yielded a sensor-assay potency score (higher = more potent) of -0.944. Sequence TAGAGCACGGAGCCTGCAGGGG has a sensor-assay potency score (higher = more potent) of -1.54. Sequence TCGTTGTGCAGGTAGAAGAGGC has a sensor-assay potency score (higher = more potent) of -0.773. TTTATTGATGTCATCCAGGGTC was tested, and the sensor-assay potency score (higher = more potent) was 0.153. TTATTGAACTGCAGGTGCGGCG was tested, and the sensor-assay potency score (higher = more potent) was -1.14.

What follows are sequences tested against PAQR6 in the same assay as above. Conditions: shRNA.
TTGGTCATCTGGAAGGAGCTGA gave a sensor-assay potency score (higher = more potent) of 0.592. TAGGTTCCCAGCTGCAGCCAAG gave a sensor-assay potency score (higher = more potent) of -1.67. TAATGAGTAGGTTCCCAGCTGC showed a sensor-assay potency score (higher = more potent) of -0.176. TTGTCGAACAGGAATGGATAGG gave a sensor-assay potency score (higher = more potent) of -0.865. With TGAGGACACAGTCCAAAGCCGA the sensor-assay potency score (higher = more potent) was -1.67. In the case of TCTATAGGCAAATAGCTGCTGG, the sensor-assay potency score (higher = more potent) is reported as -0.274. With TCGTTGGTCATCTGGAAGGAGC the sensor-assay potency score (higher = more potent) was -1.68. Work on AAAGAGTGGGAGGTTGTCGAAC yielded a sensor-assay potency score (higher = more potent) of -1.08. Work on TAGGCGAAGGCTCCTGTGCGGA yielded a sensor-assay potency score (higher = more potent) of -1.44. TGTAATCAAAGCGTCCTGGTGC gave a sensor-assay potency score (higher = more potent) of 0.2. In the case of TGTGAAAGCAGCAATAATGAGT, the sensor-assay potency score (higher = more potent) is reported as -0.688.

The sequences below were run against PARN in the same assay as above. Conditions: shRNA.
In the case of TTCTTCTTCATCTACTTTGCTG, the sensor-assay potency score (higher = more potent) is reported as -0.0536. With TAAGCTTCTGATACCTCTCTTC the sensor-assay potency score (higher = more potent) was 0.34. Sequence TTTCTCTTTCCTACTGTGCTGG has a sensor-assay potency score (higher = more potent) of 0.101. TAAACTTCTTTTGATCCTCAGG was tested, and the sensor-assay potency score (higher = more potent) was -0.665. With TTGACATCTGGTGAGGATCTAT the sensor-assay potency score (higher = more potent) was -0.282. TAGCTTTCTGCATATTTGCTGG was tested, and the sensor-assay potency score (higher = more potent) was -0.898. With TTTAGTATCCAAGAGTCTGGGG the sensor-assay potency score (higher = more potent) was -0.201. TTCATGACAGCCTACAACCGTG gave a sensor-assay potency score (higher = more potent) of -0.783. TAGGCTGCAAGTCTGGTCCTTC showed a sensor-assay potency score (higher = more potent) of 0.109. TTTATTAAAATCAAATCCCTGG showed a sensor-assay potency score (higher = more potent) of 0.307. For ATACATAGGACAGAGCTCCTGC, the sensor-assay potency score (higher = more potent) was 0.763. TAGAAGTTAAATGACTTCGTTA was tested, and the sensor-assay potency score (higher = more potent) was -0.166.
